Laboratory results as given in PubChem BioAssay AID1159580 (chemical genetic matrix, 2015).
Screen size: about 5,500 compounds; about 2,000 (36%) were called active. Another 18% or so got no clear call; they are omitted. Cut-off read from the data, not from the text of the source: active = normalized growth mostly below about 0.91 (no sharp cut-off); inconclusive = no clear call, values can overlap the other calls; inactive = mostly above about 0.92. The list shows a part of the results.

Experiment: chemical genetic growth profiling, strain panel (AID 1159580);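 note: tested at 20 µM; growth read once vehicle control cultures reached saturation at 30 °C; 1 = growth at the plate median or of vehicle wells; lower values mean less growth of the strain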
Details: S. cerevisiae deletion strains, growth OD
[1] = locus YAL040C, strain CLN3, stronger effect = lower value
[2] = locus YCL061C, strain MRC1 (second series), stronger effect = lower value
[3] = locus YDR363W, strain ESC2, stronger effect = lower value
[4] = locus YER002W, strain NOP16, stronger effect = lower value
[5] = locus YJR075W, strain HOC1, stronger effect = lower value
[6] = locus YNL175C, strain NOP13, stronger effect = lower value
[7] = locus YNL197C, strain WHI3, stronger effect = lower value
[8] = locus YNL224C, strain SQS1, stronger effect = lower value
[9] = locus YOR083W, strain WHI5 (second series), stronger effect = lower value

Measured: normalized growth

C=CCN1CCc2cccc3c2[C@H]1Cc1ccc(O)c(O)c1-3
inactive: [1] 0.942 | [4] 0.976 | locus YGR078C, strain PAC10, stronger effect = lower value 0.979 | [6] 0.966 | [7] 0.961 | [8] 0.985
active: [2] 0.481 | [3] 0.516 | [5] 0.199 | locus YNL128W, strain TEP1, stronger effect = lower value 0.888 | locus YNL322C, strain KRE1, stronger effect = lower value 0.152 | [9] 0.712

C=CCN1CC[C@]23c4c5ccc(O)c4O[C@@H]2/C(=N\N=C2\CC[C@@]4(O)C6Cc7ccc(O)c8c7[C@@]4(CCN6CC=C)[C@@H]2O8)CC[C@@]3(O)C1C5
inactive: [1] 1.01 | [2] 1 | locus YDR150W, strain NUM1, stronger effect = lower value 1 | [3] 1.01 | [4] 1 | [5] 1 | locus YMR307W, strain GAS1, stronger effect = lower value 1.01 | [6] 0.988 | [7] 1.02 | [8] 1.01 | [9] 1.02 | locus YPL055C, strain LGE1, stronger effect = lower value 0.982
